Drawing on publication PMC7862700, “An all-to-all approach to the identification of sequence-specific readers for epigenetic DNA modifications on cytosine”, this text covers binding signal for eight sequences.

What all share (experiment): DAPPL (digital affinity profiling via proximity ligation, sequencing); 10 mM Tris-HCl pH 7.5, 50 mM NaCl, 1 mM DTT, 4% glycerol, room temperature, 30 min; GST-TFs on glutathione beads, 16-mer random dsDNA library, 0.1% formaldehyde crosslink after washing; high values mean tight binding
What all share (settings): protein: recombinant; tags: N-terminal GST; dsDNA, one strand shown

One experiment deals with T1, ERF (Homo sapiens, UniProt P50548 1-548).
T1 sequence: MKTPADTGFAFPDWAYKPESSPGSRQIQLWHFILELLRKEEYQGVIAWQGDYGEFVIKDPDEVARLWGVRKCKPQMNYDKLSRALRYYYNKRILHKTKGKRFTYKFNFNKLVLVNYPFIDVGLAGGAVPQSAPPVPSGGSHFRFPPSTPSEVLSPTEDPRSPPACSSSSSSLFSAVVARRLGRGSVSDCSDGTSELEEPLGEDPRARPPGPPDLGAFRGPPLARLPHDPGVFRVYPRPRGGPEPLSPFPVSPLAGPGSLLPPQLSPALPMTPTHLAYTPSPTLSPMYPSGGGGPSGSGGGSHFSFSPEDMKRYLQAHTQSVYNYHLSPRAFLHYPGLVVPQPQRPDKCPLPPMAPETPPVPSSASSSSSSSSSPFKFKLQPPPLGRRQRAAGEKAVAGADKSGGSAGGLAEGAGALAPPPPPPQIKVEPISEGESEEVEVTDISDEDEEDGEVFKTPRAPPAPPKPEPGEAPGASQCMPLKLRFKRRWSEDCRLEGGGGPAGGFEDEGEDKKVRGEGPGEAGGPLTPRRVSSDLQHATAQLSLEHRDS
In outline: (§1)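 Human transcription factors carrying a GST fusion were produced in yeast, bound to glutathione beads, tagged with DNA barcodes and pooled together with a tag-only sample. Each pool was held with 200 nmole of a random double-stranded 16-mer DNA library in Tris/NaCl/DTT/glycerol buffer for 30 min at room temperature, then washed, crosslinked in 0.1% formaldehyde, proximity-ligated with BsaI/T4 ligase (1 h, 37 °C), PCR-amplified and sequenced on an Illumina NextSeq500. Binding signal is the read frequency of each hexamer for a given factor divided by its frequency in the tag-only sample.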

Another experiment has as its target T2, ETV3L (Homo sapiens, UniProt Q6ZN32 1-361).
T2 sequence: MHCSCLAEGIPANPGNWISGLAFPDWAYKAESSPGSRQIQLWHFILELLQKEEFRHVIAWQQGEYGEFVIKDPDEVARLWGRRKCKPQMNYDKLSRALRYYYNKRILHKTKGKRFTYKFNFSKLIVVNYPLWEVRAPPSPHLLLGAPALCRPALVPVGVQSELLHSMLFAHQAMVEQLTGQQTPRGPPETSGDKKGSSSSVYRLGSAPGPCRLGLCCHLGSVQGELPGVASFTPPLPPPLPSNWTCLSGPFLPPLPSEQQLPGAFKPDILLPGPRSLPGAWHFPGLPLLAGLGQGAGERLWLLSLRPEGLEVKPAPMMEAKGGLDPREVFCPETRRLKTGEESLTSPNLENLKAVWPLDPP
In outline: as §1

The target of another experiment is T3, ETS2 (Homo sapiens, UniProt P15036 1-469).
T3 sequence: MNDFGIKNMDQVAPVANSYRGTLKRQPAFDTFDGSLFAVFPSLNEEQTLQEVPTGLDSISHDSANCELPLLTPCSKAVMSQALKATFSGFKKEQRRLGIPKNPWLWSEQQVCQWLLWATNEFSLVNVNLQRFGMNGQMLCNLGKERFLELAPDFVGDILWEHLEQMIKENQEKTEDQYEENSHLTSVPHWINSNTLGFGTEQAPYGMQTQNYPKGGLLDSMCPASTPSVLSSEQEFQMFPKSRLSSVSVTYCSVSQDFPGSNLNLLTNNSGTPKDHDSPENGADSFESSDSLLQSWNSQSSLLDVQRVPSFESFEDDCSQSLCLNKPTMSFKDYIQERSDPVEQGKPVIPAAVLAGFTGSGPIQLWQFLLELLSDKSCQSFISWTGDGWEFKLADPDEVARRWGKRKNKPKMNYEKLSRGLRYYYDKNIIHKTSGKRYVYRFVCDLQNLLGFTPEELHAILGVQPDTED
In outline: as §1

The target of another experiment is T4, SPDEF (Homo sapiens, UniProt O95238 1-335).
T4 sequence: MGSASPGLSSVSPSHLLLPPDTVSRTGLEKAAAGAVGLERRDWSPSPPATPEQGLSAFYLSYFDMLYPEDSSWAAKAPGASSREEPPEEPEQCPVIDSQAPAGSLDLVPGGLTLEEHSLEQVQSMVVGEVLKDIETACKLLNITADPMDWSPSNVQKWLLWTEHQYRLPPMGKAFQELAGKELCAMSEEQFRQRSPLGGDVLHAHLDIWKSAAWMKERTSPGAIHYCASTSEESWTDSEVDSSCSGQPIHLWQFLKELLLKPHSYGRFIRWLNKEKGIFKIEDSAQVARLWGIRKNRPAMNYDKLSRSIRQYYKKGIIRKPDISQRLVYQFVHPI
In outline: as §1

A further experiment addresses T5, ETV7 (Homo sapiens, UniProt Q9Y603 1-341).
T5 sequence: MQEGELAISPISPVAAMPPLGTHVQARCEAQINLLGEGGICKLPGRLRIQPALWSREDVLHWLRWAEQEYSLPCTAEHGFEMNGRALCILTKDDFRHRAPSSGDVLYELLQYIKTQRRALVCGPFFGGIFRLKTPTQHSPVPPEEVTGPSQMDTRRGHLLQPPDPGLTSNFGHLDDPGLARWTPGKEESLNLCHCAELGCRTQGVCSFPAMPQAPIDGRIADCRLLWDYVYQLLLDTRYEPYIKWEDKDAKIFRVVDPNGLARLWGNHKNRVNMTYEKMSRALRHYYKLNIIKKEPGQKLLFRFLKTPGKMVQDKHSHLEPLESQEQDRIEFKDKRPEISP
In outline: as §1

In another experiment the target is T6, ELF5 (Homo sapiens, UniProt Q9UKW6-2 1-255).
T6 sequence: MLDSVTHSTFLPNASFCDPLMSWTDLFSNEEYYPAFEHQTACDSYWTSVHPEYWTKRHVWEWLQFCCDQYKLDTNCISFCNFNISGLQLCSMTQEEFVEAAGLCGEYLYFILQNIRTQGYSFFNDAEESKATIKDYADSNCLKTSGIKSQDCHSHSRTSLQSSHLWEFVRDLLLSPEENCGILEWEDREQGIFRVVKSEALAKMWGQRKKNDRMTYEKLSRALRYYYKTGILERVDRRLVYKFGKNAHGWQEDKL
In outline:
as §1

A further experiment concerns the target T7, ETV3 (Homo sapiens, UniProt P41162-2 1-143).
T7 sequence: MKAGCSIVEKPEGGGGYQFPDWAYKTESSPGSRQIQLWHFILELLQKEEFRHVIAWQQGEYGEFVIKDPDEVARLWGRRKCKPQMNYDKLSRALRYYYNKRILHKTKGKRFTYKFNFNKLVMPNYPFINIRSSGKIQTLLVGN
Summed up: as §1

The target of a further experiment is ETV6 (Homo sapiens, UniProt P41212 1-452). In outline:
as §1

Chain of ETV6 (P41212 whole entry): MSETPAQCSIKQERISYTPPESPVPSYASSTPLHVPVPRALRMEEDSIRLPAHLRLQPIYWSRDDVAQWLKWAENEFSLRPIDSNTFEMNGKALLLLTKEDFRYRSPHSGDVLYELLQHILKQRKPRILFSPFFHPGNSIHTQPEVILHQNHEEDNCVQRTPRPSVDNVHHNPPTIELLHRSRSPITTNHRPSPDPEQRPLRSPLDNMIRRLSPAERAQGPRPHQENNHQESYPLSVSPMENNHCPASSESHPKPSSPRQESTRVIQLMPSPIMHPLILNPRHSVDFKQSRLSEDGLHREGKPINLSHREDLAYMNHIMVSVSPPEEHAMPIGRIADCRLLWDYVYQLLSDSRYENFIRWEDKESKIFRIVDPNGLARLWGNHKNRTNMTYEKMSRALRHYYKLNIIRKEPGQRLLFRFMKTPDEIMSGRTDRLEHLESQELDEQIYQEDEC

With GTTCCG, the binding signal with ERF is 1.74 fold enrichment (6-mer frequency, TF over GST control); with ETV3L, 1.93 fold enrichment (6-mer frequency, TF over GST control); in the experiment with ETS2 it was 1.98 fold enrichment (6-mer frequency, TF over GST control); with SPDEF, 2.25 fold enrichment (6-mer frequency, TF over GST control); with ETV7, 1.67 fold enrichment (6-mer frequency, TF over GST control); in the experiment with ELF5 it was 2.5 fold enrichment (6-mer frequency, TF over GST control). The binding signal in the experiment with ETV3 is 2.17 fold enrichment (6-mer frequency, TF over GST control); with ETV6, 1.9 fold enrichment (6-mer frequency, TF over GST control).
As for TTGTAC, the binding signal is 1.31 fold enrichment (6-mer frequency, TF over GST control) with ERF; 1.41 fold enrichment (6-mer frequency, TF over GST control) in the experiment with ETV3L; 1.34 fold enrichment (6-mer frequency, TF over GST control) in the experiment with ETS2; 1.54 fold enrichment (6-mer frequency, TF over GST control) in the experiment with SPDEF; 1.33 fold enrichment (6-mer frequency, TF over GST control) with ETV7; 1.23 fold enrichment (6-mer frequency, TF over GST control) in the experiment with ELF5. For the same sequence, the binding signal with ETV3 was 1.44 fold enrichment (6-mer frequency, TF over GST control); with ETV6, 1.48 fold enrichment (6-mer frequency, TF over GST control).
With GCACAT, the binding signal was 1.2 fold enrichment (6-mer frequency, TF over GST control) with ERF; 1.19 fold enrichment (6-mer frequency, TF over GST control) with ETV3L; 1.12 fold enrichment (6-mer frequency, TF over GST control) with ETS2; 1.28 fold enrichment (6-mer frequency, TF over GST control) in the experiment with SPDEF; 1.07 fold enrichment (6-mer frequency, TF over GST control) in the experiment with ETV7; 1.1 fold enrichment (6-mer frequency, TF over GST control) in the experiment with ELF5. The binding signal in the experiment with ETV3 was 1.15 fold enrichment (6-mer frequency, TF over GST control); with ETV6, 1.14 fold enrichment (6-mer frequency, TF over GST control).
As for TCATTA, the binding signal was 1.19 fold enrichment (6-mer frequency, TF over GST control) in the experiment with ERF; 1.08 fold enrichment (6-mer frequency, TF over GST control) with ETV3L; 1.1 fold enrichment (6-mer frequency, TF over GST control) with ETS2; 1.06 fold enrichment (6-mer frequency, TF over GST control) in the experiment with SPDEF; 1.16 fold enrichment (6-mer frequency, TF over GST control) in the experiment with ETV7; 1.09 fold enrichment (6-mer frequency, TF over GST control) with ELF5. Moreover, the binding signal is 1.12 fold enrichment (6-mer frequency, TF over GST control) in the experiment with ETV3 and 1.06 fold enrichment (6-mer frequency, TF over GST control) with ETV6.
With ATGGAA, the binding signal with ERF is 1.23 fold enrichment (6-mer frequency, TF over GST control); with ETV3L it was 1.18 fold enrichment (6-mer frequency, TF over GST control); with ETS2, 1.23 fold enrichment (6-mer frequency, TF over GST control); with SPDEF it was 1.2 fold enrichment (6-mer frequency, TF over GST control); in the experiment with ETV7, 1.35 fold enrichment (6-mer frequency, TF over GST control); with ELF5 it was 1.13 fold enrichment (6-mer frequency, TF over GST control). Moreover, the binding signal with ETV3 was 1.2 fold enrichment (6-mer frequency, TF over GST control); with ETV6, 1.28 fold enrichment (6-mer frequency, TF over GST control).
Consider AATAGA, for which the binding signal in the experiment with ERF is 1.19 fold enrichment (6-mer frequency, TF over GST control); in the experiment with ETV3L, 1.16 fold enrichment (6-mer frequency, TF over GST control); in the experiment with ETS2, 1.1 fold enrichment (6-mer frequency, TF over GST control); with SPDEF, 1.05 fold enrichment (6-mer frequency, TF over GST control); with ETV7, 1.17 fold enrichment (6-mer frequency, TF over GST control); in the experiment with ELF5, 1.11 fold enrichment (6-mer frequency, TF over GST control). Further, the binding signal in the experiment with ETV3 is 1.09 fold enrichment (6-mer frequency, TF over GST control); with ETV6 it was 1.17 fold enrichment (6-mer frequency, TF over GST control).
For the sequence AAGATA, the binding signal with ERF is 1.17 fold enrichment (6-mer frequency, TF over GST control); with ETV3L it was 1.09 fold enrichment (6-mer frequency, TF over GST control); with ETS2 it was 1.1 fold enrichment (6-mer frequency, TF over GST control); with SPDEF it was 1.1 fold enrichment (6-mer frequency, TF over GST control); with ETV7 it was 1.1 fold enrichment (6-mer frequency, TF over GST control); with ELF5 it was 1.07 fold enrichment (6-mer frequency, TF over GST control). The binding signal in the experiment with ETV3 is 1.11 fold enrichment (6-mer frequency, TF over GST control); in the experiment with ETV6, 1.14 fold enrichment (6-mer frequency, TF over GST control).
Turning to AATTTG, the binding signal in the experiment with ERF was 1.28 fold enrichment (6-mer frequency, TF over GST control); with ETV3L, 1.3 fold enrichment (6-mer frequency, TF over GST control); with ETS2 it was 1.32 fold enrichment (6-mer frequency, TF over GST control); in the experiment with SPDEF it was 1.24 fold enrichment (6-mer frequency, TF over GST control); with ETV7, 1.38 fold enrichment (6-mer frequency, TF over GST control); with ELF5, 1.33 fold enrichment (6-mer frequency, TF over GST control). For the same sequence, the binding signal with ETV3 was 1.39 fold enrichment (6-mer frequency, TF over GST control); in the experiment with ETV6, 1.22 fold enrichment (6-mer frequency, TF over GST control).
